Assay outcomes from PubChem BioAssay.
This excerpt belongs to a sample that is enriched for hits.
KDM5B inhibitor – Primary screen for KDM5B Histone Demethylases FDH-coupled qHTS; Potency, µM (titrated, usually from 57.7 µM), usual class: inhibitors; hit rate 2.6% among 220,000; Lysine-specific demethylase 5B (Homo sapiens), Q9UGL1; KDM5B demethylase, FDH-coupled NADH fluorescence (FDH is formaldehyde dehydrogenase); active = well fitted inhibition curve with a large enough effect; note: 0% is about no effect; nearly all actives have a fitted effect of over 70% in size
Target sequence (Q9UGL1 whole entry, looked up): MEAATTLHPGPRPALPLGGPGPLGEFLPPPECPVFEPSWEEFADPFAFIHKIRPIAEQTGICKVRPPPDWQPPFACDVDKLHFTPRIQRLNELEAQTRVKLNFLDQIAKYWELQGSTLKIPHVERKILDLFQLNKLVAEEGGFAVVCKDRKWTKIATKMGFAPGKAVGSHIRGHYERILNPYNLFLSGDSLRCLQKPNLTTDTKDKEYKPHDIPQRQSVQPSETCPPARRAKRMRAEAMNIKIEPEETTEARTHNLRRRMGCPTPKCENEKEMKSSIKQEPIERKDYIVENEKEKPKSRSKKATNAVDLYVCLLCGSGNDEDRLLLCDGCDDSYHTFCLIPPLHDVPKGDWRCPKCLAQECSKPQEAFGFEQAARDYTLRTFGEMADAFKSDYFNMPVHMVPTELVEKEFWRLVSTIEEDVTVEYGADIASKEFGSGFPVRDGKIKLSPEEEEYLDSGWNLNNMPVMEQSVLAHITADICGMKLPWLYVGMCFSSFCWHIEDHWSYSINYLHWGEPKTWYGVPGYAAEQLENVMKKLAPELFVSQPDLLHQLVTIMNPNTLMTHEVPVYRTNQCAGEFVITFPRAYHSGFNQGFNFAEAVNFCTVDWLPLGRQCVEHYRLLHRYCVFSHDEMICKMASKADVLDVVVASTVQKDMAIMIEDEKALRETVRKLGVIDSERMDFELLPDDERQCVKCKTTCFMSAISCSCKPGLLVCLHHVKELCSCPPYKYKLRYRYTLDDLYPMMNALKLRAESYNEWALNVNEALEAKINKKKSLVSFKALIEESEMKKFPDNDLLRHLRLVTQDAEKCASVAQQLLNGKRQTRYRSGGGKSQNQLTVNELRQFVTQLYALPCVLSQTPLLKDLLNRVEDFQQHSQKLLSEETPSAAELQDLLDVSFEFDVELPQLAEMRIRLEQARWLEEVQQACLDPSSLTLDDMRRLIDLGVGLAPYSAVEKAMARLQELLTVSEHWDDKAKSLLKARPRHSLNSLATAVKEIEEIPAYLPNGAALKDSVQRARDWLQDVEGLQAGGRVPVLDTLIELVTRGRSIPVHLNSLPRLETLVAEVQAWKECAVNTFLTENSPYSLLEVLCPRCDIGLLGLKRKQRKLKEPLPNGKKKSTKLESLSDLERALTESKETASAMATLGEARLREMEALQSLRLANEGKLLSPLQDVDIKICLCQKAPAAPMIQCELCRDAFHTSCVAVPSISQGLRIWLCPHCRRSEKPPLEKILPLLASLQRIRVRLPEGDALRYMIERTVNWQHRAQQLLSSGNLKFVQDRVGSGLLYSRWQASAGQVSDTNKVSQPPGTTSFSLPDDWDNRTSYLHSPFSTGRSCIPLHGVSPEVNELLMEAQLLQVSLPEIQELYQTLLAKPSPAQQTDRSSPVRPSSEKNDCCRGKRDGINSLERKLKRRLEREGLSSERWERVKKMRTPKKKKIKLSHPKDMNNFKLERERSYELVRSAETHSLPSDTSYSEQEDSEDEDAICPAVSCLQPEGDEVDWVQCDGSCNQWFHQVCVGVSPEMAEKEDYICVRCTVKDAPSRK
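qHTS format, multiple compound concentrations. Buffer 50 mM HEPES pH 7.5/0.01% Tween-20; 200 nM KDM5BΔAP final; 10 min compound preincubation; substrate-mix levels 12.5 µM peptide, 25 µM α-KG, 0.25 mM NAD⁺; 30 min RT; ΔRFU.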
* hit, by the source's call; i = inactive. Potency is the fitted concentration of half-maximal effect.

SMILES	KDM5B inhibitor
CCOC(=O)N1CCN(C(=O)c2cc(N3C(=O)CCS3(=O)=O)ccc2Cl)CC1	i
O=C(c1nc(-c2ccc(F)cc2)c2ccccn12)N1CCOCC1	31.6µM*
O=C(c1ccccn1)N1CCN(Cc2ccc(=O)n(CC3CC3)c2)CC1	15.8µM*
CCOc1ccc(-c2nc(CNC(=O)Nc3ccccc3Cl)c(C)o2)cc1	i
COCCN1C(=O)c2cccn2CC1CNC(=O)c1n[nH]c2ccccc12 (stereo not drawn)	i
CCC(C)c1ccc(OC(C)C(N)=O)cc1 (stereo not drawn)	i
O=C(CCl)NC(NC(=O)CCl)c1ccccc1	i
O=C(c1cc(S(=O)(=O)N2CCCCC2)ccc1N1CCOCC1)N1CCCc2ccccc21	i
Cc1cc(NC(=O)C(C)N(c2ccccc2)S(C)(=O)=O)ccc1Br (stereo not drawn)	i
COc1ccc(-c2c(C)c3cc(OC(C)=O)ccc3oc2=O)cc1	i
COC(=O)c1ccc(C(=O)N2CCN(C(c3ccc(F)cc3)c3ccc(F)cc3)CC2)s1	i
Cc1nnc(-c2cc(-c3ccc(N4CCOCC4)cc3)ccn2)n1C1CCCCC1	31.6µM*
Cc1cccc(OCC(O)CN2CCCN(c3ccc(C(F)(F)F)cn3)CC2)c1 (stereo not drawn)	i
O=C(Nc1cccc(C(F)(F)F)c1)N[C@H]1CO[C@H]2[C@@H]1OC[C@@H]2n1nnnc1Oc1ccc(-n2ccnc2)cc1	i
CCc1ccc(Cl)c(CC)c1NC(=O)C=C(C)C	i
COCCNc1ncc(-c2cccc(OC)c2)c2c1OCC2	35.5µM*
COCc1cc(N2CCc3onc(-c4cccc5ccccc45)c3C2)ncn1	28.2µM*
Nc1c(C(=O)c2ccc(F)cc2)sc2nc3c(cc12)CN(Cc1ccccc1)CC3	i
CC(=O)N1CCCN(c2ncnc3c2CN(C2CCNCC2)C(=O)CN3C)CC1	i
Cc1cccc(NC(=O)NC(C(=O)N2CCc3ccccc32)c2ccccc2)c1 (stereo not drawn)	i
COC(=O)c1ccc(OC(=O)/C=C/c2ccc(Br)o2)cc1	i
CN(Cc1ccc(Cl)cc1Cl)C(=O)CCN=C1NS(=O)(=O)c2ccccc21	i
C=CCNC(=O)c1cnn2ncccc12	31.6µM*
COc1ccc(C(=O)N2CCN(c3cc(-c4ccc(F)cc4)[nH]n3)CC2)cc1	i
Cc1ccc(CN2CCN(c3nc(C)ccc3C#N)CC2CCO)cc1 (stereo not drawn)	17.8µM*
SMILES	KDM5B inhibitor
O=C(Nc1ccccc1SC1CCCC1)c1ccccn1	i
CCOc1ccc(NC(=O)c2ccc(NC(=O)c3ccc4ccccc4n3)cc2)cc1	i
COC[C@@H]1CN(C(=O)c2cn3ccccc3n2)C[C@H]1c1nc(C)no1	20µM*
N[C@@H]1CC[C@@H]1NC(=O)c1cnc(-c2cccnc2)nc1	i
CCn1cnnc1-c1nn(C)c2c1CN(C(=O)CCC(=O)N1CC(=O)Nc3ccccc31)CC2	14.1µM*
Cc1occc1C(=O)N[C@@H]1CN(c2ccncn2)C[C@H]1CN(C)C	i
O=C(CCc1ncc(-c2ccccc2)o1)NCc1ccco1	i
Cc1cccc(NC(=O)C(C)Sc2ccccc2C(=O)NCC(=O)C(C)(C)C)c1 (stereo not drawn)	i
CNC(=O)c1cc2cc(-c3c(C)noc3C)nc(-c3cnn(C)c3)c2o1	i
COCCN1CCCCCC(O)c2cc(C(=O)N3CCN(c4cccc(OC)c4)CC3)ccc21 (stereo not drawn)	i
CCCCCCOc1ccc(C(=O)N2CCN(c3oc(-c4ccco4)nc3C#N)CC2)cc1OC	i
COc1ccc(OC)c(NC(=O)Cn2c(-c3ccc(F)cc3)nc(C)c(CCO)c2=O)c1	20µM*
O=C(C1CCCC1)N1CC2(CCN(Cc3ccc(Cl)cc3)C2)Cc2ccccc21 (stereo not drawn)	i
COc1cc(/C=C/C(=O)OC2CCC(C(C)(C)C)CC2)cc(OC)c1OC (stereo not drawn)	i
O=C(N1CCCCC1)N1CCN(c2cc(Cl)ncn2)C(=O)C1	i
COCCn1c(CO)nnc1C1CC(NC(=O)c2ccc3c(c2)CCO3)C1 (stereo not drawn)	i
CC(CCc1ccccc1)NC(=O)COC(=O)c1cc(C(C)(C)C)cc(C(C)(C)C)c1 (stereo not drawn)	i
COCCn1nc(C(=O)NCC(c2ccc(OC)cc2)N2CCCC2)ccc1=O (stereo not drawn)	i
COc1ccccc1CNC[C@H]1Cn2c(-c3cccc(Cl)c3)cnc2CO1	i
Cn1nccc1-c1ccc2ncn(-c3ccccc3)c(=O)c2n1	31.6µM*
c1coc(-c2ccnc3nc(-c4cccs4)nn23)c1	28.2µM*
C(#CCN1CCN(Cc2ccccc2)CC1)COCCOC(c1ccccc1)c1ccccc1	i
Cc1cc(=O)n(CC(=O)NCc2ccc(F)cc2)c(N2CCc3ccccc3C2)n1	i
CCOC(=O)c1ccc2nc(C)cc(Nc3ccc(OC)cc3)c2c1	i
COc1ccc(C(=O)/C=C/c2ccc(Br)cc2)cc1CSCC(=O)O	i
SMILES	KDM5B inhibitor
COc1ccccc1OCC(=O)Nc1ccc2c(c1)OCCO2	i
O=C(O)c1ccc(CNCC(O)c2ccccc2)cc1 (stereo not drawn)	i
CCC1Oc2ccccc2N(CC(=O)NC2CCCCC2)C1=O (stereo not drawn)	i
Cc1onc(-c2ccccc2F)c1C(=O)NCc1cccs1	i
CC(C)(C)c1nc(C(=O)N2CCCC2)n2ccccc12	112µM*
c1cncc(-c2ccnc(N3CCCOC(Cn4cccn4)C3)n2)c1 (stereo not drawn)	25.1µM*
Cc1ccc(NC(=O)N2CCC(OC3CCN(S(C)(=O)=O)CC3)CC2)cc1	i
CN1C(=O)Cc2cc(C(=O)NCc3cccnc3)ccc21	i
Cc1cnc(C(=O)NC2CCc3nn(CC4CC4)c(=O)n3CC2)cn1 (stereo not drawn)	i
Fc1ccc(-c2nnn(Cc3cc(Cl)c4c(c3)OCCCO4)n2)cc1	i
O=C(C[C@@H]1CCNC[C@@H]1Cc1cc(-c2ccc(F)cc2)on1)NCc1ccc(F)cc1	i
CCCNC(=O)NCCc1noc(-c2cccnc2)n1	i
CCN(CC)CCCOC(=O)c1ccccc1	i
O=C(NC1CC1)c1cc(-c2ccccc2C(F)(F)F)nc2onc(C3CCNC3)c12 (stereo not drawn)	i
Cc1ccc(C(=O)NC2CCCCC2C)c(C)c1 (stereo not drawn)	i
O=C1C(c2ccc(C(F)(F)F)cc2)=C(NC2CCCCCC2)c2ccccc21	i
CCOc1cc2c(cc1CNC(=O)c1ccc(Cl)c(S(N)(=O)=O)c1)OC(C)C2 (stereo not drawn)	i
C[N+]12CC[N+](C)(CC1)CC2	i
CN(C)C(=O)c1cccc(NC(=O)c2cc(Br)c(Br)s2)c1	i
Cc1nn(CC(=O)NCc2ccc(F)cc2F)c(=O)c2nc(-c3ccccc3)sc12	31.6µM*
c1cncc(CNCCCn2ccnc2)c1	i
CCS(=O)(=O)c1nc(S(=O)(=O)c2ccc(C)cc2)c(NC2CCCC2)s1	i
N#CC(C#N)=CNc1nc(-c2ccc3c(c2)CCCC3)cs1	i
CCN(CC)S(=O)(=O)c1ccc(NC(=O)COc2ncnc3ccc(Br)cc23)cc1	i
COc1ccc(NC(=O)N2C[C@@H]3C[C@H](C2)c2ccc(NC(=O)c4cccs4)c(=O)n2C3)cc1	i
Nc1ncc(S(=O)(=O)Nc2ccccc2)cn1	i
COc1ccc(CN2CCNc3cnc(Nc4cccnc4)cc3C2)cc1O	35.5µM*
